PubChem BioAssay AID1159580 (chemical genetic matrix, 2015)
“And” between values parts separate entries of the source, which are not always exact repeats. Identical values can stand only once. Screen size: about 5,500 compounds; about 2,000 (36%) were called active. Roughly 18% stayed inconclusive and do not appear here. Rule as the data show it: active = normalized growth mostly below about 0.91 (no sharp cut-off); inconclusive = no clear call, values can overlap the other calls; inactive = mostly above about 0.92. The list shows a part of the results.

Experiment: chemical genetic growth profiling, strain panel (AID 1159580);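 also: tested at 20 µM; growth read once vehicle control cultures reached saturation at 30 °C; 1 = growth at the plate median or of vehicle wells; lower values mean less growth of the strain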
Settings: S. cerevisiae deletion strains, growth OD

Measured: normalized growth

COc1ccc2c(c1)OC/C(=C/c1ccc(OC)c(OC)c1)C2=O
0.838 (active) and 0.944 (inactive): locus YHR030C, strain SLT2, stronger effect = lower value
active: locus YAL026C, strain drs2, stronger effect = lower value 0.891 | locus YBR009C, strain hhf1, stronger effect = lower value 0.803 | locus YBR023C, strain chs3, stronger effect = lower value 0.882 | locus YBR231C, strain swc5, stronger effect = lower value 0.88 | locus YCL011C, strain gbp2, stronger effect = lower value 0.905 | locus YCL016C, strain dcc1, stronger effect = lower value 0.856 | locus YCL061C, strain MRC1, stronger effect = lower value 0.887 | locus YCL069W, strain vba3, stronger effect = lower value 0.873 | locus YDR137W, strain rgp1, stronger effect = lower value 0.682 | locus YDR162C, strain NBP2, stronger effect = lower value 0.833 | locus YDR318W, strain mcm21, stronger effect = lower value 0.894 | locus YDR335W, strain msn5, stronger effect = lower value 0.899 | locus YDR392W, strain spt3, stronger effect = lower value 0.212 | locus YDR502C, strain sam2, stronger effect = lower value 0.893 | locus YEL003W, strain gim4, stronger effect = lower value 0.893 | locus YEL061C, strain CIN8 (second series), stronger effect = lower value 0.863 | locus YEL061C, strain CIN8, stronger effect = lower value 0.911 | locus YER155C, strain BEM2 (second series), stronger effect = lower value 0.625 | locus YGL086W, strain mad1, stronger effect = lower value 0.9 | locus YGL240W, strain doc1, stronger effect = lower value 0.852 | locus YGL253W, strain hxk2, stronger effect = lower value 0.764 | locus YHR129C, strain ARP1, stronger effect = lower value 0.867 | locus YHR142W, strain chs7, stronger effect = lower value 0.668 | locus YIL066C, strain RNR3, stronger effect = lower value 0.832 | locus YJL095W, strain BCK1 (second series), stronger effect = lower value 0.864 | locus YJL164C, strain tpk1, stronger effect = lower value 0.852 | locus YJL166W, strain qcr8, stronger effect = lower value 0.756
inactive: locus YAL013W, strain DEP1, stronger effect = lower value 1.01 | locus YAL021C, strain ccr4, stronger effect = lower value 0.997 | locus YAL030W, strain snc1, stronger effect = lower value 0.986 | locus YBL061C, strain skt5, stronger effect = lower value 1 | locus YBR021W, strain FUR4, stronger effect = lower value 0.873 | locus YBR171W, strain sec66, stronger effect = lower value 0.978 | locus YBR229C, strain ROT2, stronger effect = lower value 0.981 | locus YBR279W, strain paf1, stronger effect = lower value 0.946 | locus YCL029C, strain bik1, stronger effect = lower value 0.943 | locus YCR088W, strain abp1, stronger effect = lower value 0.98 | locus YDL005C, strain med2, stronger effect = lower value 1.02 | locus YDL035C, strain GPR1, stronger effect = lower value 0.978 | locus YDL040C, strain nat1, stronger effect = lower value 0.974 | locus YDL074C, strain BRE1, stronger effect = lower value 0.928 | locus YDL101C, strain DUN1, stronger effect = lower value 0.95 | locus YDL185W, strain tfp1, stronger effect = lower value 0.987 | locus YDL192W, strain arf1, stronger effect = lower value 0.944 | locus YDR001C, strain nth1, stronger effect = lower value 0.983 | locus YDR069C, strain doa4, stronger effect = lower value 1.01 | locus YDR101C, strain arx1, stronger effect = lower value 0.963 | locus YDR159W, strain sac3, stronger effect = lower value 0.874 | locus YDR195W, strain ref2 1.1 | locus YDR297W, strain sur2, stronger effect = lower value 0.943 | locus YDR334W, strain swr1, stronger effect = lower value 0.974 | locus YDR388W, stronger effect = lower value 0.958 | locus YEL037C, strain rad23, stronger effect = lower value 0.984 | locus YER015W, strain faa2, stronger effect = lower value 0.936 | locus YER016W, strain bim1, stronger effect = lower value 1.03 | locus YER110C, stronger effect = lower value 0.945 | locus YER111C, strain swi4, stronger effect = lower value 1.01 | locus YER155C, strain BEM2, stronger effect = lower value 0.962 | locus YER167W, strain BCK2, stronger effect = lower value 0.947 | locus YFR010W, strain ubp6, stronger effect = lower value 0.986 | locus YGL078C, strain dbp3, stronger effect = lower value 0.976 | locus YGL167C, strain pmr1, stronger effect = lower value 1.06 | locus YGL173C, strain kem1, stronger effect = lower value 0.984 | locus YGL227W, strain vid30, stronger effect = lower value 0.986 | locus YGL248W, strain PDE1, stronger effect = lower value 0.916 | locus YGR135W, strain pre9, stronger effect = lower value 0.914 | locus YGR252W, strain gcn5, stronger effect = lower value 0.799 | locus YHR013C, strain ard1, stronger effect = lower value 0.862 | locus YHR027C, strain rpn1, stronger effect = lower value 0.979 | locus YHR079C, strain IRE1 (second series), stronger effect = lower value 0.979 | locus YHR079C, strain IRE1, stronger effect = lower value 0.952 | locus YHR094C, strain hxt1, stronger effect = lower value 0.969 | locus YHR200W, strain rpn10, stronger effect = lower value 0.969 | locus YIL073C, strain SPO22, stronger effect = lower value 0.833 | locus YIL125W, strain kgd1, stronger effect = lower value 0.973 | locus YIR030C, strain dcg1, stronger effect = lower value 0.978 | locus YJL092W, strain hpr5, stronger effect = lower value 0.97 | locus YJL115W, strain asf1, stronger effect = lower value 0.98 | locus YJL129C, strain trk1, stronger effect = lower value 0.929 | locus YJL134W, strain LCB3, stronger effect = lower value 0.996 | locus YJL154C, strain vps35, stronger effect = lower value 0.993 | locus YJL168C, strain set2, stronger effect = lower value 0.965 | locus YJL187C, strain SWE1 (second series), stronger effect = lower value 0.937 | locus YJL187C, strain SWE1, stronger effect = lower value 0.973 | locus YJR043C, strain POL32, stronger effect = lower value 0.915
0.733 (active) and 0.959 (inactive): locus YJL095W, strain BCK1, stronger effect = lower value
